Our source for the outcome, potentiation and inhibition values is PubChem BioAssay.

For some assays here: Entries with a potency or affinity are not part of this list. The source made the active and inactive calls.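 The calls were made as follows, unless noted: active = primary screen activator hit with a dose response curve and TRPC4 channel activation at any tested dose; inactive = no activation, no dose response, or not a primary hit.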

In test [1] the test system is TRPC4 beta (transient receptor potential cation channel C4), mouse. Nature of the test: activators of mouse TRPC4 channel, confirmation, cell-based, Fluo4 calcium, HEK293 TRPC4beta/mu-opioid, duplicates, 10 µM (AID 2426;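 active = fluorescence ratio normalized to control raised more than 50% in primary screen plus both repeat runs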). Particulars: Fluo4 calcium fluorescence, at 10 µM; stronger effect = higher value.
The test system of test [2] is transient receptor potential cation channel C4 beta (TRPC4), mouse. Nature of the test: activators of mouse TRPC4 channel, confirmation, cell-based, second round, Fluo4, HEK293 TRPC4beta/mu-opioid, 1 µM (AID 2461;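 active = primary screen active and over 50% activation in each of two duplicate runs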). Particulars: Fluo4 calcium fluorescence, at 1 µM; stronger effect = higher value.
In test [3] the test system is TRPC4 (transient receptor potential cation channel C4 beta), mouse. In words: positive allosteric modulators of mouse TRPC4, confirmation, cell-based, second round, Fluo-4, HEK293 TRPC4beta/mu-opioid, 1 µM (AID 2554;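 active = primary screen hit whose fluorescence ratio, in both repeats, exceeds the weak agonist control mean by 3 SD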). The conditions noted are these: DAMGO EC20, Fluo-4 calcium flux, at 1 µM; stronger effect = higher value.
The subject of test [4] is TRPC4 beta (transient receptor potential cation channel C4), mouse. In words: positive allosteric modulators of mouse TRPC4, confirmation, cell-based, Fluo-4, HEK293 TRPC4beta/mu-opioid (AID 2555;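 active = primary screen hit whose calcium fluorescence ratio, in both repeats, exceeds the weak agonist control mean by 3 SD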). Particulars: DAMGO EC20, Fluo-4 calcium flux, at 10 µM; stronger effect = higher value. (In general: Calcium assays in cells follow changes in intracellular calcium, usually with a dye or a luminescent sensor.)

The target of test [5] is Short transient receptor potential channel 4 (Mus musculus) (UniProt Q9QUQ5). Nature of the test: inhibitors of mouse TRPC4 channel, confirmation, cell-based, Fluo4, HEK293 TRPC4beta/mu-opioid (AID 2636;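 active = calcium signal cut by more than 3 SD below the full-agonist control yet still positive, in both repeats and the earlier primary screen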). Particulars: DAMGO, Fluo4 calcium flux, at 10 µM; stronger effect = higher value.
Sequence of Short transient receptor potential channel 4 (Mus musculus) (Q9QUQ5 whole entry, looked up): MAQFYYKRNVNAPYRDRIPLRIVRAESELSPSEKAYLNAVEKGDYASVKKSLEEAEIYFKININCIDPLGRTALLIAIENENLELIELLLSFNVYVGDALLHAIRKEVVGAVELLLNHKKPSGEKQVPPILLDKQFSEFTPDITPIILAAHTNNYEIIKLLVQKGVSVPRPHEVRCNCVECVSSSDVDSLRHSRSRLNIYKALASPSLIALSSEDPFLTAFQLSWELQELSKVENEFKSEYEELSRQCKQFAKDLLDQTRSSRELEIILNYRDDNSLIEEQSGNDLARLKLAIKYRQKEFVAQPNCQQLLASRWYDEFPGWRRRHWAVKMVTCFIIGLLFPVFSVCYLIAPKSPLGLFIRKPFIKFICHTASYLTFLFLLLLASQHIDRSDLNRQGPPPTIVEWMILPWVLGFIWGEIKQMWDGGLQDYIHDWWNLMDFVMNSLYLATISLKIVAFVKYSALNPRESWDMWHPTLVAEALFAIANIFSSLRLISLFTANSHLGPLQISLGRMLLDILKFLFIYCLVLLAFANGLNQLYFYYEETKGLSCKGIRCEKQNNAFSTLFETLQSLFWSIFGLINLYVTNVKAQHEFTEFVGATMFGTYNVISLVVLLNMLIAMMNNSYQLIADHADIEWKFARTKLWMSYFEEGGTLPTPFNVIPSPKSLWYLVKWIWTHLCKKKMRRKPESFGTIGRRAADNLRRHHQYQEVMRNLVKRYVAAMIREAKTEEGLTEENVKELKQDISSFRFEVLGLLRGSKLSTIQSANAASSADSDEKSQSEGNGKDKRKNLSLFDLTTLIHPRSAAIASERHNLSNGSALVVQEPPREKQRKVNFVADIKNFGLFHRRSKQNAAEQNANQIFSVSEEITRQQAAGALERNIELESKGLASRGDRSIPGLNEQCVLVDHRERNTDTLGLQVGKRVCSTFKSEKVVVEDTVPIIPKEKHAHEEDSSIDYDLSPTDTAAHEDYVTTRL
Test [6] has the same target. Nature of the test: inhibitors of mouse TRPC4 channel, confirmation, cell-based, second round, Fluo4, HEK293 TRPC4beta/mu-opioid, 1 µM (AID 2637;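 active = calcium signal ratio cut to more than 3 SD under the fully stimulated control mean yet still positive, in both repeats and the primary screen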). Particulars: Fluo4 calcium flux, DAMGO, at 1 µM; stronger effect = higher value.
Test [7] has the same target. Nature of the test: mouse TRPC4 channel activators, dose response, cell-based, HEK293 TRPC4/mu-opioid, Fluo-4 calcium (AID 434937). The conditions noted are these: HEK293 TRPC4 cells, Fluo-4 calcium fluorescence ratio; series mostly up to 20 µM.
Test [8] has the same target. Nature of the test: TRPC4 positive allosteric modulators, dose response, cell-based, HEK293 TRPC4/mu-opioid, Fluo-4 calcium, EC20 DAMGO (AID 434941;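 active = earlier screen potentiator hit that boosts the TRPC4 ion channel at some dose, with a dose response; inactive = no potentiation, no dose response, or not a prior hit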;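 also: calcium entry triggered by an EC20 dose of DAMGO at the co-expressed mu-opioid receptor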). Particulars: HEK293 TRPC4/mu-opioid cells, Fluo-4 calcium fluorescence; series mostly up to 20 µM.
Test [9] shares this target. Nature of the test: mouse TRPC4 channel inhibitors, dose response, cell-based, HEK293 TRPC4/mu-opioid, Fluo-4 calcium (AID 434942;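 active = primary screen inhibitor hit that blocks the TRPC4 channel at some tested dose, yielding a dose curve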). Particulars: HEK293 TRPC4/mu-opioid cells, DAMGO-evoked Fluo-4 calcium ratio; series mostly up to 20 µM.
Test [10] concerns the target Short transient receptor potential channel 6 (Mus musculus) (UniProt Q61143). In words: inhibition of mouse TRPC6 channel, confirmation, selectivity assay for TRPC4 inhibitor project, cell-based, HEK293, membrane potential dye, duplicate (AID 434948;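 active = active in primary screen and both duplicates, each dropping signal beyond three positive-control SD with fluorescence still positive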). Particulars: HEK293 TRPC6, membrane potential dye fluorescence, at 10 µM, stimulated with maximal-effect acetylcholine; stronger effect = higher value.

Test [11] has the same target. Nature of the test: activation of mouse TRPC6 channel, confirmation, selectivity assay for TRPC4 activator project, cell-based, HEK293, membrane potential dye, duplicate (AID 434950;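 active = membrane potential signal rise above negative control mean plus 3 SD in both duplicates, also active in the earlier TRPC4 screen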). Particulars: HEK293 TRPC6, membrane potential fluorescence, at 10 µM; stronger effect = higher value.
Test [12] shares this target. Nature of the test: TRPC6 potentiation by TRPC4 potentiator hits, confirmation, selectivity assay for TRPC4 potentiator project, HEK293 cells, membrane potential dye, duplicate (AID 434952;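 active = compound raising the membrane signal above positive-control mean plus 3 SD in both repeats, and a primary screen hit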). The conditions noted are these: HEK293 TRPC6, membrane potential dye fluorescence, at 10 µM, maximal acetylcholine added after compound; stronger effect = higher value.
For test [13], the target named is Short transient receptor potential channel 4 (Mus musculus) (UniProt Q9QUQ5). In words: calcium flux activators in TRPC4/5HT1a cells, counter-screen for TRPC4 activator project, cell-based, second counter screen, HEK293 TRPC4/5HT1a, Fluo-4 (AID 434977;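 active = calcium signal rise above buffer-control mean plus 5 SD in both duplicates, and also a hit in the primary screen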). Particulars: Fluo-4 calcium flux, at 10 µM; stronger effect = higher value.
The nature of test [14]: calcium flux inhibitors in TRPC4/5HT1a cells, confirmation, counter-screen for TRPC4 inhibitor project, cell-based, second counter screen, HEK293 TRPC4/5HT1a, Fluo-4 (AID 434978;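 active = primary screen active whose calcium signal fell more than 3 SD beyond the full-serotonin control mean in both duplicate plates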;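 also: serotonin given first at submaximal then at maximal dose after compound preincubation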). The conditions noted are these: Fluo-4 calcium flux, at 10 µM, serotonin added to trigger calcium flux; stronger effect = higher value.
In test [15] the test system is TRPC4 (mouse), co-expressed with 5HT1a in HEK293. Nature of the test: calcium flux potentiators in TRPC4/5HT1a cells, confirmation, counter-screen for TRPC4 potentiator project, cell-based, second counter screen, HEK293 TRPC4/5HT1a, Fluo-4 (AID 434979;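 active = signal rise over 3 SD above mean of control wells given weak agonist, in both repeats and first screen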). The conditions noted are these: Fluo-4 calcium flux, at 10 µM, serotonin added at its EC20 dose; stronger effect = higher value.

The nature of test [16]: calcium flux activation in mu-opioid HEK293 cells, confirmation, counter-screen for TRPC4 activator project, cell-based, HEK293 mu-opioid receptor line (AID 449723;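 active = hit in primary screen, with calcium signal over 5 SD above buffer well mean in both duplicates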;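 also: counter screen cells carry the mu-opioid receptor alone and lack TRPC4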). Particulars: Fluo-4 calcium fluorescence, at 10 µM; stronger effect = higher value.
Test [17] can be described thus: calcium flux enhancement in mu-opioid HEK293 cells, confirmation, counter-screen for TRPC4 allosteric potentiator project, cell-based, HEK293 mu-opioid receptor line (AID 449724;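 active = calcium signal rise more than 3 SD above the low-dose agonist control mean, in both duplicate plates and the primary screen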;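 also: HEK293 cells carrying mu-opioid receptor only with no TRPC4 channel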). The conditions noted are these: Fluo-4 calcium flux, at 10 µM, compound added before EC20 DAMGO stimulus; stronger effect = higher value.

Broadly, the inhibition is the share of the control response that was lost under treatment.

Sequence of Short transient receptor potential channel 6 (Mus musculus) (Q61143 whole entry, looked up): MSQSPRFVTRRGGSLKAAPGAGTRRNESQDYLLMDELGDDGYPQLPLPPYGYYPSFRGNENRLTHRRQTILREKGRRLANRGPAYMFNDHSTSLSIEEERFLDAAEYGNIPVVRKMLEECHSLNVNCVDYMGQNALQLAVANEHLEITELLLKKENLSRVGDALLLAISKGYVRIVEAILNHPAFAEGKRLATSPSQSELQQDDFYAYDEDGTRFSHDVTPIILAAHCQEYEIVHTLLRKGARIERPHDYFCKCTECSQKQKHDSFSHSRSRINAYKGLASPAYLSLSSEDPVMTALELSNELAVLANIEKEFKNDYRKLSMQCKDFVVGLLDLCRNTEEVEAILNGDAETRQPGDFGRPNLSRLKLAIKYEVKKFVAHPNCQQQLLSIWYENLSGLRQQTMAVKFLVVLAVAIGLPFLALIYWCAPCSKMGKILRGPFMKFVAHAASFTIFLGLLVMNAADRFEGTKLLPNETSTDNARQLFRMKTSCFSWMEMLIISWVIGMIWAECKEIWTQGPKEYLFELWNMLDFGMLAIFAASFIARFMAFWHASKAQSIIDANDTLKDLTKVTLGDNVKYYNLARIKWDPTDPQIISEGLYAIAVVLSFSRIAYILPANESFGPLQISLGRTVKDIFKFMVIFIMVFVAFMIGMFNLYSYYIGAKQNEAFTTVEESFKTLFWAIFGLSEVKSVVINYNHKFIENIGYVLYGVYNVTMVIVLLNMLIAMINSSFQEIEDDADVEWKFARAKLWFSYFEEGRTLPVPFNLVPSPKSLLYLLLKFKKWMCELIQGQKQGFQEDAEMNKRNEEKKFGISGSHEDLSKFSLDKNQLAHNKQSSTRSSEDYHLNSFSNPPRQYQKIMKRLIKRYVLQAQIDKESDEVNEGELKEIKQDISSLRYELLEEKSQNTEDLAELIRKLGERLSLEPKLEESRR

For the compound `O=S(=O)(c1ccccc1Cl)N1CCC(Cc2ccccc2)CC1`, the outcome in test [1], in test [2], in test [3], in test [5], in test [6] and in [7] was inactive. For the same compound, the result in [8], in test [9], in test [10], in test [11], in [12] and in [13] was inactive. Besides, the result in test [14], in [16] and in [17] was inactive. Moreover, the values for the potentiation in [4] and in test [15] were 16% (active) and 6.72% (active), respectively.

Consider `COc1ccc(CN2CCN(c3nc4ccccc4s3)CC2)cc1`, for which the outcome in test [1], in test [2], in test [3], in test [4], in test [5] and in [6] was inactive. Besides, the result in test [7], in test [8], in test [9], in [10], in [11] and in [12] was inactive. Besides, the outcome in [13], in test [14], in test [16] and in test [17] was inactive. For the same compound, in test [15], the potentiation is 12.4% (active).

Consider `COc1ccc(C(=O)OCCc2sc[n+](CC(=O)c3ccccc3)c2C)cc1`, for which the result in test [1], in [2], in [3], in [4], in [5] and in test [6] was inactive. The result in [7], in test [8], in test [9], in [11], in test [12] and in test [13] was inactive. Also, the outcome in test [14], in test [15], in [16] and in test [17] was inactive. Moreover, the inhibition in test [10] is 43% (active).

For `O=c1c2ccccc2nc(COc2ccccc2)n1/N=C/c1cc([N+](=O)[O-])ccc1O`, the result in [1], in test [2], in [5], in test [6], in test [7] and in test [8] was inactive. In addition, the outcome in [9], in [10], in [11], in test [12], in [13] and in test [14] was inactive. For the same compound, the outcome in [16] and in test [17] was inactive. Besides, the potentiation was 11% (active) in test [3], 23% (active) in test [4] and 10.5% (active) in test [15].

Take `Cc1ccc(C(=O)C[n+]2cccc3cc(C)ccc32)cc1`: the outcome in test [1], in test [2], in test [3], in test [4], in test [5] and in test [6] was inactive. In addition, the result in test [7], in [8], in test [9], in test [10], in [11] and in [12] was inactive. Also, the outcome in test [13], in test [14], in [15], in test [16] and in test [17] was inactive.

For the compound `Cc1ccc(Cl)cc1N1CCN(Cc2nc3c(c(=O)[nH]c(=O)n3C)n2Cc2ccccc2F)CC1`, the outcome in [1], in [2], in test [3], in test [4], in [5] and in test [6] was inactive. The result in test [7], in [8], in test [9], in [10], in test [11] and in [12] was inactive. The outcome in [13], in test [14], in test [16] and in [17] was inactive. The potentiation in [15] is 25.8% (active).

Take `CN(C)S(=O)(=O)c1cccc(COC(=O)c2ccc(Cl)cc2O)c1`: the outcome in [1], in [2], in test [3], in test [5], in test [6] and in test [7] was inactive. For the same compound, the result in test [8], in [9], in test [10], in test [11], in [12] and in test [13] was inactive. For the same compound, the result in test [14], in [16] and in [17] was inactive. The potentiation is 21% (active) in test [4] and 41.5% (active) in [15].

On to `Cc1ccc2nc(C(=O)N3CCc4c([nH]c5ccccc45)C3c3ccccn3)cn2c1` (stereo not given), for which the result in test [1], in test [2], in test [3], in test [4], in test [5] and in test [6] was inactive. The outcome in test [7], in [8], in [9], in test [10], in test [11] and in test [12] was inactive. Moreover, the outcome in [13], in test [14], in test [15], in test [16] and in test [17] was inactive.

In the case of `Cc1ccc(CSc2nnc(-c3cccc(S(=O)(=O)N4CCOCC4)c3)n2C2CCCC2)cc1`, the outcome in test [1], in test [2], in [3], in test [4], in test [5] and in test [6] was inactive. The outcome in test [7], in test [8], in [9], in test [10], in test [11] and in test [12] was inactive. For the same compound, the outcome in test [13], in [14], in test [15], in [16] and in test [17] was inactive.

For the compound `Cc1cccc(NC(=O)c2cc([N+](=O)[O-])ccc2N2CCN(C)CC2)c1`, the outcome in [1], in [2], in test [3], in test [4], in test [5] and in test [6] was inactive. Also, the result in [7], in test [8], in test [9], in test [10], in test [11] and in test [12] was inactive. In addition, the outcome in test [13], in test [14], in test [16] and in test [17] was inactive. In test [15], the potentiation was 18.8% (active).
